# Results taken from the supplement of paper PMC9135407.
# Structures can show the parent of a compound that is named as a salt.
# Test system: primary human hepatic stellate cells (donor 1)
# Assay: ACTA2 mRNA fold change vs DMSO (normalised to PSMB2); higher = more ACTA2 expression
# Details: 48 h
# Procedure: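 Secondary qRT-PCR screen in primary human HSCs (donor 1), 384-well plates, with compounds dispensed in quadruplicate and incubated for 48 h. Cells-to-CT lysates were used for multiplexed TaqMan qPCR of ACTA2 or COL1A1 with PSMB2 as reference. Fold changes versus DMSO come from a linear model (Ct_gene ~ Ct_PSMB2 + plate + chemical). A hit is defined as COL1A1 and ACTA2 FC <0.5 (FDR <0.05) with PSMB2 between 0.2 and 2.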
row,SMILES,ACTA2 mRNA fold change
1,COc1cc2nc(N3CCCN(C)CC3)nc(NC3CCN(Cc4ccccc4)CC3)c2cc1OC (3.33333 µM),0.0176
2,CCN(CC)CC#CCOC(=O)C(O)(c1ccccc1)C1CCCCC1 (stereo not given) [Oxybutynin chloride] (16.9333 µM),1.09
3,CNc1nccc(-c2cccnc2Oc2cc(C(=O)Nc3cccc(C(F)(F)F)c3)ccc2C)n1 (33.3333 µM),0.569
4,Cc1ccc(S(=O)(=O)/C=C/C#N)cc1 (33.3333 µM),0.24
5,CC(/C=C/C(=O)NO)=C\[C@@H](C)C(=O)c1ccc(N(C)C)cc1 [Trichostatin A] (3.33333 µM),0.0381
6,Nc1ccc(C(=O)Nc2cccc(-c3nc(N4CCOCC4)c4oc5ncccc5c4n3)c2)cn1 (6.66667 µM),1.8
7,CNCCC(Oc1ccc(C(F)(F)F)cc1)c1ccccc1 (stereo not given) [Fluoxetine hydrochloride] (33.3333 µM),0.0314
8,Clc1ccc(C2(c3ccc(-c4cn[nH]c4)cc3)CCNCC2)cc1 (33.3333 µM),0.0459
9,CCN1CCC(n2cc(CNc3cc(Cl)c4ncc(C#N)c(Nc5ccc(F)c(Cl)c5)c4c3)nn2)CC1 (33.3333 µM),0.0712
10,Cc1cc(Nc2cc(N3CCN(C)CC3)nc(/C=C/c3ccccc3)n2)n[nH]1 (11.1 µM),0.703
11,O=C1NCN(c2ccccc2)C12CCN(CCCC(c1ccc(F)cc1)c1ccc(F)cc1)CC2 [Fluspirilene] (14.0333 µM),1.03
12,C[C@H]1O[C@@H](O[C@H]2[C@@H](O)C[C@H](O[C@H]3[C@@H](O)C[C@H](O[C@H]4CC[C@@]5(C)[C@H](CC[C@@H]6[C@@H]5C[C@@H](O)[C@]5(C)[C@@H](C7=CC(=O)OC7)CC[C@]65O)C4)O[C@@H]3C)O[C@@H]2C)C[C@H](O)[C@@H]1O [Digoxin] (33.3333 µM),0.0126
13,CCCCCCCCc1ccc(CCC(N)(CO)CO)cc1 [Fingolimod (FTY720) HCl] (11.1 µM),0.301
14,CCN(CC)CCCCNc1ncc2cc(-c3c(Cl)cccc3Cl)c(NC(=O)NC(C)(C)C)nc2n1 (33.3333 µM),0.196
15,OCCN1CCN(CCCN2c3ccccc3Sc3ccc(C(F)(F)F)cc32)CC1 (33.3333 µM),0.0188
16,CSc1ccc2c(c1)C(N1CCN(C)CC1)Cc1ccccc1S2 (stereo not given) [Methiothepin maleate] (33.3333 µM),0.00993
17,CC(C)c1cc(-c2n[nH]c(=O)n2-c2ccc3c(ccn3C)c2)c(O)cc1O [Ganetespib (STA-9090)] (33.3333 µM),0.605
18,CN1CCC(NC(=O)c2cc(-c3c(O)cc(O)cc3Oc3ccc([N+](=O)[O-])cc3)on2)CC1 (33.3333 µM),1.25
19,CN1CCN(Cc2ccc(-c3cnc4[nH]cc(-c5ccc6[nH]ccc6c5)c4c3)cc2)CC1 (6.66667 µM),0.042
20,N=C(N)SCCc1ccc(OCc2ccc([N+](=O)[O-])cc2)cc1 [KB-R7943 mesylate] (33.3333 µM),0.0804

row,SMILES,ACTA2 mRNA fold change
1,COC(=O)C[C@](O)(CCCC(C)(C)O)C(=O)O[C@@H]1C(OC)=C[C@]23CCCN2CCc2cc4c(cc2[C@H]13)OCO4 [Homoharringtonine] (33.3333 µM),0.0673
2,CCNC(=O)c1noc(-c2cc(C(C)C)c(O)cc2O)c1-c1ccc(CN2CCOCC2)cc1 (11.1 µM),1.19
3,CC(C)NCCCn1c(Sc2cc3c(cc2I)OCO3)nc2c(N)ncnc21 (33.3333 µM),1.26
4,Cc1nc2ccc(-n3ncc(C(=O)c4cc5ccccc5[nH]4)c3N)cc2[nH]1 (33.3333 µM),0.785
5,Cc1cccc(Nc2nc(-c3ccncc3)cs2)c1 (11.1 µM),1.07
6,CN(C)C/C=C(/c1ccc(Br)cc1)c1cccnc1 [Zimelidine dihydrochloride] (11.1 µM),0.452
7,CCc1cc2c(cc1CC)CC(NC[C@H](O)c1ccc(O)c3[nH]c(=O)ccc13)C2 [Indacaterol Maleate] (33.3333 µM),0.0334
8,"O=S(=O)(NCCNC/C=C/c1ccc(Br)cc1)c1cccc2cnccc12 [H-89, Dihydrochloride] (11.1 µM)",1.09
9,NC1(c2ccc(-c3nc4ccn5c(=O)[nH]nc5c4cc3-c3ccccc3)cc2)CCC1 (11.1 µM),0.33
10,C#CC1(O)CC[C@H]2[C@@H]3CCC4=CC(=O)CC[C@@H]4[C@H]3CC[C@@]21CC (stereo not given in full) [Norgestrel] (21.3333 µM),0.714
11,CN1CCC(=C2c3ccccc3C=Cc3ccccc32)CC1 [Cyproheptadine] (33.3333 µM),0.172
12,C[C@@H]1CN(CCCn2c3ccccc3c3ccccc32)C[C@H](C)N1 [Rimcazole dihydrochloride] (33.3333 µM),0.0478
13,CC[C@@H]1C(=O)N(C)c2cnc(Nc3ccc(C(=O)NC4CCN(C)CC4)cc3OC)nc2N1C1CCCC1 (33.3333 µM),0.158
14,CN1CCCN(C(c2ccccc2)c2ccc(Cl)cc2)CC1 (stereo not given) [Homochlorcyclizine dihydrochloride] (33.3333 µM),0.0102
15,"Cc1ccc(NC(=O)c2ccc(CN3CCN(C)CC3)cc2)cc1Nc1nc(-c2cccnc2)cs1 [Masitinib (AB1010, Masivet)] (6.66667 µM)",0.706
16,NC[C@@H]1O[C@H](C23CC4CC(CC(C4)C2)C3)Cc2c1ccc(O)c2O (33.3333 µM),0.309
17,"NC(N)=NC(=O)c1nc(Cl)c(N2CCCCCC2)nc1N [5-(N,N-hexamethylene)amiloride] (33.3333 µM)",0.0262
18,CNCCCC12CCC(c3ccccc31)c1ccccc12 [Maprotiline hydrochloride] (33.3333 µM),0.0243
19,Cn1cc(C2=C(c3ccc(Cl)cc3Cl)C(=O)NC2=O)c2ccccc21 (33.3333 µM),0.332
20,O=C(Nc1cc(C(F)(F)F)cc(C(F)(F)F)c1)c1cc(Cl)ccc1O (33.3333 µM),0.0138
